Measured values taken from PubChem BioAssay (Tox21).
Records with an inconclusive call do not appear. Calls of active or inactive are those of the source. Unless noted, calls follow the shape of the dose curve; as a rule, active = well fitted curve in the direction sought with a large enough effect in the repeat runs; inconclusive = weak or mixed curves; inactive = no such curve, though single readings can be large; an effect the other way counts as inactive or inconclusive.

What was measured:
[1] = qHTS assay to identify small molecule antagonists of the estrogen receptor alpha (ER-alpha) signaling pathway using the BG1 cell line in the presence of 0.1 nM 17-beta-estradiol - cell viability counter screen (AID 1259241); also: nearly all actives have a fitted effect of over 40% in size; also: potency is read from the fitted curve at half-maximal effect
Procedure, shortened: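 Live-cell protease activity (CellTiter-Fluor fluorescence, 30 min) was read in the same wells after VM7Luc4E2 cells had been exposed to compounds with 0.1 nM 17beta-estradiol for 22 hr at 37C.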

[2] = qHTS assay to identify small molecule HDAC inhibitors (AID 1259364);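 also: wild-type HCT-116 cells with endogenous class I/II HDAC activity; top concentration of the series differs between compounds; nearly all actives have a fitted effect of over 45% in size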
Procedure, shortened: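 HCT-116 wt cells, 1,500/well, overnight attach. Compounds (DMSO) 2 h, 37 °C. HDAC-Glo I/II, 30 min RT. Luminescence.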

[3] = qHTS assay to identify small molecule HDAC inhibitors - cell viability counter screen (AID 1259365); also: series mostly up to about 92 µM; nearly all actives have a fitted effect of over 50% in size
Procedure, shortened: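 HCT-116 (wild type), 1,500 cells/well, overnight 37C/5% CO2; compound in DMSO 2hr; CellTiter-Glo 30min RT; luminescence read.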

[4] = qHTS assay to identify small molecule agonists of the sonic hedgehog signaling (Shh) pathway - cell viability counter screen (AID 1259366); also: nearly all actives have a fitted effect of over 50% in size; also: potency is read from the fitted curve at half-maximal effect
Procedure, shortened: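 CellTiter-Fluor fluorescence read-out, 1 hr at 37C, added after 23hr compound exposure. Cells: 3T3 Gli1-Luc, an NIH/3T3 clone with stably integrated Gli1-Luc reporter, plated 4hr before compound.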

[5] = qHTS assay to identify small molecule antagonists of the sonic hedgehog signaling (Shh) pathway - cell viability counter screen (AID 1259367); also: nearly all actives have a fitted effect of over 55% in size; also: potency is read from the fitted curve at half-maximal effect
Procedure, shortened: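 Conditioned medium drove Shh signaling in 3T3 Gli1-Luc cells exposed to compounds at 37C and 5% CO2. Viability was determined from CellTiter-Fluor fluorescence, with reagent incubated 1 hr after 23 hr of treatment.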

[6] = qHTS assay to identify small molecule agonists of the sonic hedgehog signaling (Shh) pathway (AID 1259368; calls by dose curve;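 also: NIH/3T3-derived 3T3Gli1-Luc cells carrying a stable Gli1-driven firefly luciferase reporter; series mostly up to about 92 µM; nearly all actives have a fitted effect of over 15% in size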)
Procedure, shortened: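 Following a 24 hr incubation with DMSO-dissolved compounds at 37 C, 5% CO2, Gli1-Luc NIH/3T3-derived cells received luciferase reagent for 30 min at room temperature prior to luminescence measurement.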

[7] = qHTS assay to identify small molecule antagonists of the sonic hedgehog signaling (Shh) pathway (AID 1259369; calls by dose curve; also: nearly all actives have a fitted effect of over 45% in size; also: potency is read from the fitted curve at half-maximal effect)
Procedure, shortened: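 Read-out is luminescence from a firefly luciferase gene controlled by the Gli1 response element, in 3T3Gli1-Luc cells pre-incubated 4hr then exposed to compounds and conditioned medium for 24hr.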

[8] = molecular target: Estrogen receptor beta (Homo sapiens) (UniProt Q92731); assay: qHTS assay to identify small molecule agonists of the estrogen receptor beta (ER-beta) signaling pathway (AID 1259377; active = well fitted activation curve with a large enough effect in the signal ratio in the repeat runs, not every such curve was filed as active; the % refers to the signal ratio)
Chain of Estrogen receptor beta (Homo sapiens) (Q92731 whole entry, looked up): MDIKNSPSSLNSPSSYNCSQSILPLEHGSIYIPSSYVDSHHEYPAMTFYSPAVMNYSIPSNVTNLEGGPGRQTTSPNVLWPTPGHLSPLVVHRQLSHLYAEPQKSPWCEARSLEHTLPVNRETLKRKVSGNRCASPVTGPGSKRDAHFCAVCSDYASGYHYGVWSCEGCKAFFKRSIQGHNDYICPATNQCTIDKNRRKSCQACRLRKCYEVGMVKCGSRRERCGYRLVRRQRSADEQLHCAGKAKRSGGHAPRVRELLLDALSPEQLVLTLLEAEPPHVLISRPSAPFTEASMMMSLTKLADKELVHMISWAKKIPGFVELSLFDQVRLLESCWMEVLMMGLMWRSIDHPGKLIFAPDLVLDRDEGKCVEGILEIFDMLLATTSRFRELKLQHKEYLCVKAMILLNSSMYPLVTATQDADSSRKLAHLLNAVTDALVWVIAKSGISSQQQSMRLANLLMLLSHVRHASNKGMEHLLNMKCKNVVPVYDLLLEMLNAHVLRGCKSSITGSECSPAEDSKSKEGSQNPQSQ
Procedure, shortened: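 Beta-lactamase reporter readout: fluorescence of LiveBLAzer B/G FRET substrate after 2 h at room temperature, following 16 h compound treatment of ER-beta-UAS-bla HEK293T cells at 37C in 2% charcoal-stripped FBS medium.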

[9] = molecular target: Estrogen receptor beta (Homo sapiens) (UniProt Q92731); assay: qHTS assay to identify small molecule antagonists of the estrogen receptor beta (ER-beta) signaling pathway (AID 1259378; active = well fitted inhibition curve with a large enough effect in the signal ratio in the repeat runs, not every such curve was filed as active; the % refers to the signal ratio)
Procedure, shortened: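 ER-beta-UAS-bla HEK293T (GripTite) cells in 2% charcoal-stripped FBS medium were preincubated 6 hr at 37C, dosed with compound, then stimulated with 1 nM E2 (final) for 16 hr; beta-lactamase reporter read by B/G FRET fluorescence after 2 hr substrate loading.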

[10] = qHTS assay to identify small molecule agonists of the estrogen receptor beta (ER-beta) signaling pathway - cell viability counter screen (AID 1259380); also: nearly all actives have a fitted effect of over 30% in size; also: potency is read from the fitted curve at half-maximal effect
Procedure, shortened: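 Compounds dissolved in DMSO were pin-transferred onto ER-beta-UAS-bla HEK293T cells that had settled 6 hr, and exposure ran 16 hr at 37C. Following the reporter read, CellTiter-Glo luminescence after 30 min at room temperature indicated cytotoxicity.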

[11] = qHTS assay to identify small molecule antagonists of the estrogen receptor beta (ER-beta) signaling pathway - cell viability counter screen (AID 1259382); also: nearly all actives have a fitted effect of over 55% in size; also: potency is read from the fitted curve at half-maximal effect
Procedure, shortened: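 CellTiter-Glo ATP luminescence measured after the LiveBLAzer read in the same wells; ER-beta-UAS-bla HEK293T cells, 16 hr compound treatment with 1nM 17-beta-estradiol agonist at 37C, 5% CO2.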

[12] = molecular target: Estrogen receptor (Homo sapiens) (UniProt P03372); assay: qHTS assay to identify small molecule agonists of the estrogen receptor alpha (ER-alpha) signaling pathway in the presence of an antagonist (AID 1259383; calls by dose curve; also: top concentration of the series differs between compounds; nearly all actives have a fitted effect of over 15% in size)
Chain of Estrogen receptor (Homo sapiens) (P03372 whole entry, looked up): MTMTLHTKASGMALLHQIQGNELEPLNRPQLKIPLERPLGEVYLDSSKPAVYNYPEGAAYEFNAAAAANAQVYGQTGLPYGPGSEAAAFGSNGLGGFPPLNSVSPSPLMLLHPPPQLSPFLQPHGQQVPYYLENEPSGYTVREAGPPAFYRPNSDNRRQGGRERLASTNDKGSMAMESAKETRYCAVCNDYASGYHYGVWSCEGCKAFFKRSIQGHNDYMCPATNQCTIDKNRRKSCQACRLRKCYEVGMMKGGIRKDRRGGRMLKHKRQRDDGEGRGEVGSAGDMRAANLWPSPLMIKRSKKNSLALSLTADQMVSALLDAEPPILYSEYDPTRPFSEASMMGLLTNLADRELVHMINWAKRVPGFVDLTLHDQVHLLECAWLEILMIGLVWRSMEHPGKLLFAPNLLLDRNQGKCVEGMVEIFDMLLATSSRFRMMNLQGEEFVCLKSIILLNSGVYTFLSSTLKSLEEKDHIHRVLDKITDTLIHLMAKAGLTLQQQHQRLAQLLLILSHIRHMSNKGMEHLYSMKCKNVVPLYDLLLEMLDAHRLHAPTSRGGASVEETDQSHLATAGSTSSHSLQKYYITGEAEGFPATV
Procedure, shortened: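 Luminescent ERE-luciferase reporter, VM7Luc4E2 cells (endogenous ER-alpha); 10.0nM ICI-182,780 final; 15-point compound titration; 22hr at 37C; ONE-Glo, 30min RT.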

[13] = qHTS assay to identify small molecule agonists or antagonists of the thyroid stimulating hormone receptor (TSHR) signaling pathway - wild type cell line counter screen (AID 1259384; calls by dose curve)
Procedure, shortened: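 Wild-type HEK293 cells were plated 18 h at 37 C/5% CO2, pin-dosed with compound plus Ro20-1724 medium, held 30 min at room temperature, then given cAMP-d2 and anti-cAMP-cryptate; fluorescence was read after 1 h. Fifteen concentrations, triplicate.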

[14] = molecular target: Thyrotropin receptor (Homo sapiens) (UniProt P16473); assay: qHTS assay to identify small molecule antagonists of the thyroid stimulating hormone receptor (TSHR) signaling pathway (AID 1259385; calls by dose curve; also: nearly all actives have a fitted effect of over 20% in size)
Chain of Thyrotropin receptor (Homo sapiens) (P16473 whole entry, looked up): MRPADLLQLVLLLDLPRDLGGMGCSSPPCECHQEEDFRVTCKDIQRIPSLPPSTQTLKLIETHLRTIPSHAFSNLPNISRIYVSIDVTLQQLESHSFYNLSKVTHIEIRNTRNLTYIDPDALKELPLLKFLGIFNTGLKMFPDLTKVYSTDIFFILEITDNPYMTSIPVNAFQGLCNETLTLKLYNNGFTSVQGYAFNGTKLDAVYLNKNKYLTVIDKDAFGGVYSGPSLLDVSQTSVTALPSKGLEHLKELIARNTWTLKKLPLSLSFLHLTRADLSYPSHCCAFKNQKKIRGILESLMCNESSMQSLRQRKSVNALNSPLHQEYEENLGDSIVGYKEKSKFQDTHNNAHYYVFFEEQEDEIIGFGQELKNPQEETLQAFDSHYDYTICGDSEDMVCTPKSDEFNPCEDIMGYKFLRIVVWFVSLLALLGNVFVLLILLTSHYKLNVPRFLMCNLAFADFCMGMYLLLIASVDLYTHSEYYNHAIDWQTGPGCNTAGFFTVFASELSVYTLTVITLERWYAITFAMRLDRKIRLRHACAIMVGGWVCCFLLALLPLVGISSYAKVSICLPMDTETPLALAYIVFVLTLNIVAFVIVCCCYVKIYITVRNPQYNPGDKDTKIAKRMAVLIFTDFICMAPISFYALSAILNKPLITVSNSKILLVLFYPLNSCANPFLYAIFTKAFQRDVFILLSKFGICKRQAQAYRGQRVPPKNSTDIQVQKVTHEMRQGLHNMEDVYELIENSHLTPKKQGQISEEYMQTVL
Procedure, shortened: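 TSHR-HEK293 cells were plated and held 18 h at 37C/5% CO2, then given compound plus Ro20-1724 and stimulated with TSH at 1.5 ng/mL final. After 30 min at room temperature, cAMP was detected with cAMP-d2/anti-cAMP-cryptate (1 h) by fluorescence.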

[15] = molecular target: Estrogen receptor (Homo sapiens) (UniProt P03372); assay: qHTS assay to identify small molecule antagonists of the estrogen receptor alpha (ER-alpha) signaling pathway using the BG1 cell line in the presence of 0.1 nM 17-beta-estradiol (AID 1259244); also: nearly all actives have a fitted effect of over 50% in size; also: potency is read from the fitted curve at half-maximal effect
Procedure, shortened: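 Luciferase signal from VM7Luc4E2 ERE-reporter cells, co-dosed with test compound and 0.1 nM final 17beta-estradiol for 22 h, read with ONE-Glo.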

[16] = qHTS assay to identify small molecule agonists of the androgen receptor (AR) signaling pathway in the presence of an antagonist - cell viability counter screen (AID 1259379); also: nearly all actives have a fitted effect of over 25% in size; also: potency is read from the fitted curve at half-maximal effect
Procedure, shortened: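 Each compound was tested at 15 concentrations on MDA-kb2 cells in the presence of 3.0uM nilutamide. Viability was measured by CellTiter-Fluor fluorescence after a 16 hr incubation at 37C in a CO2-free atmosphere.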

[17] = molecular target: Androgen receptor (Homo sapiens) (UniProt P10275); assay: qHTS assay to identify small molecule agonists of the androgen receptor (AR) signaling pathway in the presence of an antagonist (AID 1259381; calls by dose curve; also: nearly all actives have a fitted effect of over 15% in size)
Chain of Androgen receptor (Homo sapiens) (P10275 whole entry, looked up): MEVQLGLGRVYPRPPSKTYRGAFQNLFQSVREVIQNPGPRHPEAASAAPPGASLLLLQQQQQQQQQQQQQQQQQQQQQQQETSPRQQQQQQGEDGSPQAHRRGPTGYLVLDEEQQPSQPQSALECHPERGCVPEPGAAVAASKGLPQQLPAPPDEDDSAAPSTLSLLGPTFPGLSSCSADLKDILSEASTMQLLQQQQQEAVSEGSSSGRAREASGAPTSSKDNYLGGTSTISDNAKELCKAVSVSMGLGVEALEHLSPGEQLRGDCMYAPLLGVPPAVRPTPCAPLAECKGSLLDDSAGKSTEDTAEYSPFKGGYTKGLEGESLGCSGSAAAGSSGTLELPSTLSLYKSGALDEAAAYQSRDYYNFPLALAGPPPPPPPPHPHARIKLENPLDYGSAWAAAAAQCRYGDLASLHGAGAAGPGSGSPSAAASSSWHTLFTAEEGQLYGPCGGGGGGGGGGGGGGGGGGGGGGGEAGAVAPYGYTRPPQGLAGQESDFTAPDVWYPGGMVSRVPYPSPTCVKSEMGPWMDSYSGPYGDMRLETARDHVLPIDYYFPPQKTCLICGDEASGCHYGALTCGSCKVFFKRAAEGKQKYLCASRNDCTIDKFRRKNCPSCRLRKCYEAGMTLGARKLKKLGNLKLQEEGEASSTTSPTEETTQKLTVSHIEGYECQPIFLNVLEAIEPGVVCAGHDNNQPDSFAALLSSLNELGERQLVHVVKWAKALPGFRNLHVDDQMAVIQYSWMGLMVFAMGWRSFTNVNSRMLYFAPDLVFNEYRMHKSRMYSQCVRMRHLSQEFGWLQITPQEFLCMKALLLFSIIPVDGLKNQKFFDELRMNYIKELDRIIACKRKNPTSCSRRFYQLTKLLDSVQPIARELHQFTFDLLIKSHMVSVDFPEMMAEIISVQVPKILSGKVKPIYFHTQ
Procedure, shortened: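 Plated MDA-kb2 cells (3,000/well) were pre-incubated 5hr, given nilutamide (3.0uM final) or buffer, then dosed with compounds in DMSO at 15 concentrations. Luciferase activity was quantified by luminescence after 16hr at 37C.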

Measured: Potency

C[n+]1ccn(Cc2ccccc2)c1
not listed: [15] | [16] | [17]
inactive: all other assays above

O=C(Nc1cccc(Cl)c1)OCC#CCCl
inactive: [2] | [3] | [6] | [12] | [13] | [14]
active: [1] 61.1 µM | [4] 27.3 µM | [5] 24.3 µM | [7] 5.45 µM | [10] 54.5 µM

CSc1ccc2c(c1)C(N1CCN(C)CC1)Cc1ccccc1S2 (configuration not stated)
active: [4] 23.7 µM | [7] 15 µM | [10] 16.8 µM | [11] 16.8 µM
inactive: [1] | [15] | [3] | [6] | [12]

C=C(C)C(=O)OCC(O)COc1ccc(C(C)(C)c2ccc(OCC(O)COC(=O)C(=C)C)cc2)cc1 (configuration not stated)
active: [1] 27.3 µM | [15] 21.7 µM | [7] 48.6 µM | [10] 61.1 µM
inactive: [2] | [3] | [4] | [6] | [13]

CC[C@H]1O[C@]2(CC[C@@H]1C)C[C@@H]1C[C@@H](C/C=C(\C)C[C@@H](C)/C=C/C=C3\CO[C@@H]4[C@H](O)C(C)=C[C@@H](C(=O)O1)[C@]34O)O2
active: [16] 60.6 µM | [10] 24.1 µM
not listed: [4] | [8] | [9] | [11] | [15] | [17]
inactive: all other assays above

CCC(Cl)C(Cl)C(Cl)CC(Cl)C(Cl)C(C)Cl (configuration not stated)
not listed: [9] | [10] | [12] | [15] | [17]
inactive: all other assays above

CCCN(CCC)C(=O)C(CCC(=O)OCCCN1CCN(CCOC(=O)Cc2c(C)n(C(=O)c3ccc(Cl)cc3)c3ccc(OC)cc23)CC1)NC(=O)c1ccccc1 (configuration not stated)
inactive: [15] | [2] | [3] | [6] | [17] | [13]
active: [1] 13.3 µM | [4] 11.9 µM | [7] 9.44 µM | [10] 10.6 µM | [11] 13.3 µM
